In the supplement of paper PMC10127200:
Counter-ions that a name gives are not always drawn.

System: OVCAR4
Assay: Euclidean distance of Cell Painting phenotypic profile (signed KS, 77 features) to DMSO centroid (dimensionless distance); 5 or 10 uM (library dependent); higher = stronger phenotypic change vs DMSO (phenoactivity)
Settings: 48 h
Method in brief: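 Phenoactivity is defined as the Euclidean distance from a compound profile to the median vehicle profile. Each profile comprised 77 Harmony features, scored as signed Kolmogorov-Smirnov statistics versus same-plate vehicle wells, then plate-position corrected, correlation-weighted and replicate-averaged at the top dose. Five cancer lines and one healthy fibroblast line were exposed to library compounds for 48 h at 10 or 5 uM (0.1% DMSO final).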

In order of falling Euclidean distance:
1. N=c1ccn2c(n1)O[C@H]1[C@H](O)[C@@H](CO)O[C@H]12 [Cyclocytidine HCl]  4.57
2. Clc1ccc(C2(c3ccc(-c4cn[nH]c4)cc3)CCNCC2)cc1  3.48
3. Nc1cccc(-c2cc3c(Oc4cccc(O)c4)ncnc3[nH]2)c1  3.29
4. CCCCOc1c(C(=O)c2c(F)cc(C)cc2F)c[nH]c2nncc1-2  2.1
5. O=S(=O)(NCCNC/C=C/c1ccc(Br)cc1)c1cccc2cnccc12  1.89
6. N=C(N)c1ccc(OCCCCCOc2ccc(C(=N)N)cc2)cc1 [Pentamidine]  1.65
7. CCCCCCCCCCCCc1ccc(S(=O)(=O)Nc2nncs2)cc1  1.51
8. NCCCCCC(=O)O  1.43
9. CC[C@H]1OC(=O)[C@H](C)[C@@H](O[C@H]2C[C@@](C)(OC)[C@@H](O)[C@H](C)O2)[C@H](C)[C@@H](O[C@@H]2O[C@H](C)C[C@H](N(C)C)[C@H]2O)[C@](C)(O)C[C@@H](C)/C(=N\OCOCCOC)[C@H](C)[C@@H](O)[C@]1(C)O [Roxithromycin]  1.42
10. CCOC(=O)[C@H](CCc1ccccc1)N[C@H]1CCCN2CCC[C@@H](C(=O)O)N2C1=O [Cilazapril Monohydrate]  1.38
11. CS(=O)(=O)c1cccc(CNc2nc(Nc3ccc4c(c3)CCC(=O)N4)ncc2C(F)(F)F)c1  1.34
12. CN(C)Cc1cccc(N=C(c2ccccc2)c2c(O)[nH]c3cc(C(=O)N(C)C)ccc23)c1  1.3
13. CC(C)C[C@@H](C(=O)N[C@H](C(=O)OC1CCCC1)c1ccccc1)[C@H](O)C(=O)NO [Tosedostat (CHR2797)]  1.27
14. C[C@]1(O)C[C@@H](c2nc(-c3ccc4ccc(-c5ccccc5)nc4c3)c3c(N)nccn32)C1 [OSI-906 (Linsitinib)]  1.27
15. CC(C)OC(=O)CCC/C=C\C[C@@H]1[C@@H](/C=C/[C@@H](O)COc2cccc(C(F)(F)F)c2)[C@H](O)C[C@@H]1O [Travoprost]  1.25
16. CN(C)Cc1cccc(N/C(=C2\C(=O)Nc3cc(C(N)=O)ccc32)c2ccccc2)c1  1.22
17. Cc1ccc(-n2nc(C(C)(C)C)cc2NC(=O)Nc2ccc(OCCN3CCOCC3)c3ccccc23)cc1 [BIRB 796 (Doramapimod)]  1.21
18. O=C(NOCC(O)CO)c1cc(Br)c(F)c(F)c1Nc1ccc(I)cc1F (stereo not given)  1.17
19. CC(C)c1cnn2c(NCc3ccccc3)cc(NCCCCCCN)nc12  1.08
20. COc1cc(Nc2nc3ccccc3nc2NS(=O)(=O)c2ccc(NC(=O)c3ccc(C)c(OC)c3)cc2)cc(OC)c1  1.07
21. CCCNC(=O)Nc1ccc(Oc2ncnc3cc(OC)c(OC)cc23)cc1Cl  1.05
22. CC(C)[C@H](O)C(=O)N[C@@H](C)C(=O)N[C@@H]1C(=O)N(C)CCc2ccccc21  1.03
23. Cc1cc(NC(=O)Nc2ccc(N(C)C)cc2)c2cc(F)cc(F)c2n1  0.985
24. O=NN(CCCl)C(=O)NCCCl [Carmustine]  0.875
25. O=C(O)Cc1ccccc1Nc1c(Cl)cccc1Cl [Diclofenac Sodium]  0.677
